Counter-ions that a name gives are not always drawn. ± gives the standard deviation of the averaged measurements.
Columns and labels:
Assay in all cases: growth (OD600 after 10 h); higher = more growth (less inhibition)
[1] = test system: E. coli TESEC Alr+ wild-type control; settings: compound 0.1 mM; raw OD600 reference: median of DMSO wells 0.241, cell-free background 0.041
Description: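 TESEC Mtb Alr E. coli, or the Alr+ wild-type control, in 384-well plates with Prestwick library compounds at 0.1 mM and 1% DMSO, across arabinose induction levels of 1E3 to 1E7 nM. Growth is read as OD600 after 10 h at 37 °C in triplicate biological replicates.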

[2] = test system: E. coli TESEC Mtb Asd; settings: compound 0.1 mM
Description: (§1)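 TESEC E. coli strains in which the native enzyme is deleted and replaced by arabinose-inducible Mtb Asd, DapB, CysH or TrpD, each grown in its selective medium. Strains were screened against the Prestwick library at 0.1 mM and 1% DMSO in 384-well format at low and high arabinose induction. Growth is read as OD600 after 10 h in triplicate.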

[3] = test system: E. coli TESEC Mtb DapB; settings: compound 0.1 mM
Description: as §1

[4] = test system: E. coli TESEC Alr+ wild-type control; settings: compound 0.1 mM; raw OD600 reference: median of DMSO wells 0.49, cell-free background 0.052
Description: (§2)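 TESEC Mtb Alr E. coli (ΔaraC ΔtolC ΔentC Δalr ΔdadX, arabinose-inducible Mtb Alr) or the Alr+ wild-type control strain, grown in defined M9-fructose medium without D-alanine in 96-well plates with Prestwick library compounds at 0.1 mM and 1% DMSO. Low Alr induction is 0.1 µM arabinose and high induction is 10 mM arabinose.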

[5] = test system: E. coli TESEC Mtb Alr; settings: compound 0.1 mM
Description: as §2

[6] = arabinose induction (level): High, raw OD600 reference: median of DMSO wells 0.331, cell-free background 0.041
[7] = arabinose induction (level): Low, raw OD600 reference: median of DMSO wells 0.417, cell-free background 0.041
[8] = arabinose induction (level): High, raw OD600 reference: median of DMSO wells […], cell-free background 0.041
[9] = arabinose induction (level): Low, raw OD600 reference: median of DMSO wells 0.227, cell-free background 0.041
[10] = arabinose 100 nM, raw OD600 reference: median of DMSO wells 0.413, cell-free background 0.052
[11] = arabinose 10000000 nM, raw OD600 reference: median of DMSO wells […], cell-free background 0.052

| Compound | growth [1] | growth [2, 6] | growth [2, 7] | growth [3, 8] | growth [3, 9] | growth [4] | growth [5, 10] | growth [5, 11] |
| --- | --- | --- | --- | --- | --- | --- | --- | --- |
| CCCCCN(C)CCC(O)(P(=O)(O)O)P(=O)(O)O [Ibandronate sodium] | 0.245 ± 0.0075 | 0.364 ± 0.022 | 0.448 ± 0.015 | 0.206 ± 0.0027 | 0.232 ± 0.035 | 0.462 ± 0.035 | 0.422 ± 0.01 | 0.358 ± 0.014 |
| C=C[C@H]1CN2CC[C@H]1C[C@@H]2[C@@H](O)c1ccnc2ccc(OC)cc12 [Quinidine hydrochloride monohydrate] | 0.22 ± 0.004 | 0.239 ± 0.04 | 0.412 ± 0.012 | 0.198 ± 0.0064 | 0.229 ± 0.034 | 0.483 ± 0.07 | 0.4326 ± 0.004 | 0.356 ± 0.0089 |
| CCCCC1(COC(=O)CCC(=O)O)C(=O)N(c2ccccc2)N(c2ccccc2)C1=O [Suxibuzone] | 0.203 ± 0.0032 | 0.305 ± 0.052 | 0.427 ± 0.026 | 0.1763 ± 0.0008 | 0.204 ± 0.009 | 0.521 ± 0.1 | 0.401 ± 0.0076 | 0.341 ± 0.0062 |
| CC(=O)[C@@]1(O)CC[C@H]2[C@@H]3C[C@H](C)C4=CC(=O)C=C[C@]4(C)[C@@]3(F)[C@@H](O)C[C@@]21C [Fluorometholone] | 0.235 ± 0.021 | 0.457 ± 0.013 | 0.428 ± 0.019 | 0.209 ± 0.0065 | 0.272 ± 0.017 | 0.447 ± 0.013 | 0.423 ± 0.007 | 0.334 ± 0.049 |
| OC[C@H]1O[C@@H](Oc2ccc(O)cc2)[C@H](O)[C@@H](O)[C@@H]1O [Arbutin] | 0.245 ± 0.012 | 0.21 ± 0.011 | 0.362 ± 0.092 | 0.209 ± 0.003 | 0.246 ± 0.051 | 0.499 ± 0.077 | 0.403 ± 0.017 | 0.317 ± 0.013 |
| CC1(C)O[C@@H]2C[C@H]3[C@@H]4C[C@H](F)C5=CC(=O)CC[C@]5(C)[C@H]4[C@@H](O)C[C@]3(C)[C@]2(C(=O)CO)O1 [Flurandrenolide] | 0.223 ± 0.0092 | 0.282 ± 0.038 | 0.448 ± 0.035 | 0.216 ± 0.0087 | 0.239 ± 0.0036 | 0.417 ± 0.041 | 0.406 ± 0.01 | 0.338 ± 0.011 |
| CCN1CCCC1CNC(=O)c1cc(S(N)(=O)=O)ccc1OC (configuration not stated) [Sulpiride] | 0.2503 ± 0.0019 | 0.309 ± 0.099 | 0.423 ± 0.023 | 0.221 ± 0.037 | 0.253 ± 0.024 | – | 0.419 ± 0.0074 | 0.35 ± 0.017 |
| CO[C@@]1(NC(=O)Cc2cccs2)C(=O)N2C(C(=O)O)=C(COC(N)=O)CS[C@@H]21 [Cefoxitin sodium salt] | 0.0397 ± 0.00092 | 0.0597 ± 0.0059 | 0.0593 ± 0.014 | 0.0512 ± 0.0019 | 0.0492 ± 0.0059 | 0.0458 ± 0.00061 | 0.0456 ± 0.00026 | 0.052 ± 0.0013 |
| O=C(O)c1cccnc1Nc1cccc(C(F)(F)F)c1 [Niflumic acid] | 0.113 ± 0.0057 | 0.15 ± 0.022 | 0.16 ± 0.018 | 0.172 ± 0.0053 | 0.209 ± 0.022 | 0.206 ± 0.046 | 0.244 ± 0.066 | 0.0999 ± 0.0073 |
| CN[C@@H]1[C@H](O[C@H]2[C@H](O[C@H]3[C@H](O)[C@@H](O)[C@H](NC(=N)N)[C@@H](O)[C@@H]3NC(=N)N)O[C@@H](C)[C@]2(O)CO)O[C@@H](CO)[C@H](O)[C@H]1O [Dihydrostreptomycin sulfate] | 0.041 ± 0.0011 | 0.0488 ± 0.00072 | 0.0499 ± 0.0017 | 0.0489 ± 0.00049 | 0.0483 ± 0.00061 | 0.0605 ± 0.0073 | 0.0553 ± 0.0036 | 0.0534 ± 0.00091 |
| COc1ccc(-c2cc(=S)ss2)cc1 [Anethole-trithione] | 0.182 ± 0.013 | 0.211 ± 0.018 | 0.263 ± 0.022 | 0.193 ± 0.0052 | 0.218 ± 0.011 | 0.616 ± 0.027 | 0.4304 ± 0.0029 | 0.369 ± 0.019 |
